Out of some 5,500 compounds screened, about 2,000 (36%) were called active. Roughly 18% stayed inconclusive and do not appear here. Rule as the data show it: active = normalized growth mostly below about 0.91 (no sharp cut-off); inconclusive = no clear call, values can overlap the other calls; inactive = mostly above about 0.92. The list shows a part of the results.
Assay: chemical genetic growth profiling, strain panel (AID 1159580);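 also: tested at 20 µM; growth read once vehicle control cultures reached saturation at 30 °C; 1 = growth at the plate median or of vehicle wells; lower values mean less growth of the strain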
Conditions: growth OD

Measured: normalized growth

N#C/C(=C\c1ccc(O)cc1)C(=O)O
inactive: S. cerevisiae deletion strains, locus YJR075W, strain HOC1, active compounds read low 0.979 | S. cerevisiae deletion strains, locus YKL009W, strain mrt4, active compounds read low 0.963 | S. cerevisiae deletion strains, locus YKL068W, active compounds read low 0.999 | S. cerevisiae deletion strains, locus YKL085W, strain MDH1 (second series), active compounds read low 0.973 | S. cerevisiae deletion strains, locus YKL085W, strain MDH1, active compounds read low 0.973 | S. cerevisiae deletion strains, locus YKL160W, strain elf1, active compounds read low 0.988 | S. cerevisiae deletion strains, locus YKL190W, strain CNB1, active compounds read low 0.992 | S. cerevisiae deletion strains, locus YKR001C, strain vps1, active compounds read low 1.01 | S. cerevisiae deletion strains, locus YKR026C, strain gcn3, active compounds read low 0.97 | S. cerevisiae deletion strains, locus YKR091W, strain srl3, active compounds read low 0.994 | S. cerevisiae deletion strains, locus YLL001W, strain dnm1, active compounds read low 0.994 | S. cerevisiae deletion strains, locus YLL026W, active compounds read low 1.01 | S. cerevisiae deletion strains, locus YLL041C, strain sdh2, active compounds read low 0.995 | S. cerevisiae deletion strains, locus YLR027C, strain aat2, active compounds read low 1.01 | S. cerevisiae deletion strains, locus YLR039C, strain RIC1, active compounds read low 0.981 | S. cerevisiae deletion strains, locus YLR058C, strain SHM2, active compounds read low 0.979 | S. cerevisiae deletion strains, locus YLR102C, strain apc9, active compounds read low 0.988 | S. cerevisiae deletion strains, locus YLR113W, strain HOG1, active compounds read low 1.01 | S. cerevisiae deletion strains, locus YLR221C, strain rsa3, active compounds read low 0.984 | S. cerevisiae deletion strains, locus YLR258W, strain gsy2, active compounds read low 1 | S. cerevisiae deletion strains, locus YLR262C, strain YPT6 (second series), active compounds read low 0.993 | S. cerevisiae deletion strains, locus YLR262C, strain YPT6, active compounds read low 0.97 | S. cerevisiae deletion strains, locus YLR268W, strain sec22, active compounds read low 0.985 | S. cerevisiae deletion strains, locus YLR320W, strain mms22, active compounds read low 1.03 | S. cerevisiae deletion strains, locus YLR330W, strain CHS5, active compounds read low 0.992 | S. cerevisiae deletion strains, locus YLR342W, strain FKS1 (second series), active compounds read low 1.07 | S. cerevisiae deletion strains, locus YLR342W, strain FKS1, active compounds read low 1.01 | S. cerevisiae deletion strains, locus YLR357W, strain rsc2, active compounds read low 0.989 | S. cerevisiae deletion strains, locus YLR370C, strain arc18, active compounds read low 0.995 | S. cerevisiae deletion strains, locus YLR371W, strain rom2, active compounds read low 1.01 | S. cerevisiae deletion strains, locus YLR384C, strain iki3, active compounds read low 1 | S. cerevisiae deletion strains, locus YLR418C, strain cdc73, active compounds read low 0.953 | S. cerevisiae deletion strains, locus YML016C, strain PPZ1, active compounds read low 0.992 | S. cerevisiae deletion strains, locus YML032C, strain rad52, active compounds read low 1.03 | S. cerevisiae deletion strains, locus YML120C, strain ndi1, active compounds read low 0.994 | S. cerevisiae deletion strains, locus YML124C, strain tub3, active compounds read low 0.999 | S. cerevisiae deletion strains, locus YMR058W, strain fet3, active compounds read low 0.988 | S. cerevisiae deletion strains, locus YMR078C, strain ctf18, active compounds read low 0.998 | S. cerevisiae deletion strains, locus YMR125W, strain sto1, active compounds read low 0.96 | S. cerevisiae deletion strains, locus YMR129W, active compounds read low 0.982 | S. cerevisiae deletion strains, locus YMR205C, strain PFK2, active compounds read low 1.04 | S. cerevisiae deletion strains, locus YMR223W, strain ubp8, active compounds read low 1.04 | S. cerevisiae deletion strains, locus YMR231W, strain pep5, active compounds read low 1.01 | S. cerevisiae deletion strains, locus YMR263W, strain SAP30, active compounds read low 0.962 | S. cerevisiae deletion strains, locus YMR307W, strain GAS1, active compounds read low 1.12 | S. cerevisiae deletion strains, locus YNL067W, strain RPL9B, active compounds read low 0.974 | S. cerevisiae deletion strains, locus YNL071W, strain lat1, active compounds read low 0.998 | S. cerevisiae deletion strains, locus YNL128W, strain TEP1, active compounds read low 0.927 | S. cerevisiae deletion strains, locus YNL153C, strain GIM3, active compounds read low 0.953 | S. cerevisiae deletion strains, locus YNL183C, strain NPR1, active compounds read low 0.993 | S. cerevisiae deletion strains, locus YNL209W, strain ssb2, active compounds read low 0.997 | S. cerevisiae deletion strains, locus YNL233W, strain BNI4, active compounds read low 0.997 | S. cerevisiae deletion strains, locus YNL248C, strain rpa49, active compounds read low 0.963 | S. cerevisiae deletion strains, locus YNL250W, strain rad50, active compounds read low 0.968 | S. cerevisiae deletion strains, locus YNL271C, strain bni1, active compounds read low 1.01 | S. cerevisiae deletion strains, locus YNL298W, strain CLA4, active compounds read low 1 | S. cerevisiae deletion strains, locus YNL307C, strain MCK1, active compounds read low 1.03 | S. cerevisiae deletion strains, locus YNL322C, strain KRE1 (second series), active compounds read low 0.996 | S. cerevisiae deletion strains, locus YNL322C, strain KRE1, active compounds read low 0.977 | S. cerevisiae deletion strains, locus YNR049C, strain mso1, active compounds read low 0.996 | S. cerevisiae deletion strains, locus YNR052C, strain pop2, active compounds read low 1 | S. cerevisiae deletion strains, locus YOL006C, strain TOP1, active compounds read low 0.912 | S. cerevisiae deletion strains, locus YOL012C, strain htz1 1.16 | S. cerevisiae deletion strains, locus YOL147C, strain pex11, active compounds read low 0.998 | S. cerevisiae deletion strains, locus YOR001W, strain rrp6, active compounds read low 0.982 | S. cerevisiae deletion strains, locus YOR061W, strain CKA2, active compounds read low 0.954 | S. cerevisiae deletion strains, locus YOR069W, strain VPS5, active compounds read low 0.992 | S. cerevisiae deletion strains, locus YOR070C, strain gyp1, active compounds read low 1 | S. cerevisiae deletion strains, locus YOR080W, strain dia2, active compounds read low 0.996 | S. cerevisiae deletion strains, locus YOR083W, strain WHI5, active compounds read low 0.978 | S. cerevisiae deletion strains, locus YOR106W, strain vam3, active compounds read low 0.997 | S. cerevisiae deletion strains, locus YOR136W, strain idh2, active compounds read low 1 | S. cerevisiae deletion strains, locus YOR144C, strain elg1, active compounds read low 0.993 | S. cerevisiae deletion strains, locus YOR184W, strain ser1, active compounds read low 1.08 | S. cerevisiae deletion strains, locus YOR231W, strain MKK1, active compounds read low 1.04 | S. cerevisiae deletion strains, locus YOR265W, strain rbl2, active compounds read low 1 | S. cerevisiae deletion strains, locus YOR270C, strain vph1, active compounds read low 0.989 | S. cerevisiae deletion strains, locus YOR290C, strain snf2, active compounds read low 0.958 | S. cerevisiae deletion strains, locus YOR316C, strain cot1, active compounds read low 0.985 | S. cerevisiae deletion strains, locus YPL051W, strain arl3, active compounds read low 0.988 | S. cerevisiae deletion strains, locus YPL055C, strain LGE1, active compounds read low 0.908 | S. cerevisiae deletion strains, locus YPL078C, strain atp4, active compounds read low 0.971 | S. cerevisiae deletion strains, locus YPL106C, strain sse1, active compounds read low 1 | S. cerevisiae deletion strains, locus YPL240C, strain hsp82, active compounds read low 0.986 | S. cerevisiae deletion strains, locus YPL241C, strain CIN2, active compounds read low 0.985 | S. cerevisiae deletion strains, locus YPL256C, strain CLN2, active compounds read low 1.09 | S. cerevisiae deletion strains, locus YPR119W, strain clb2, active compounds read low 1 | S. cerevisiae deletion strains, locus YPR141C, strain kar3, active compounds read low 0.977 | S. cerevisiae deletion strains, locus YPR163C, strain tif3, active compounds read low 1.01 | S. cerevisiae deletion strains, locus YPR167C, strain met16, active compounds read low 0.984 | S. cerevisiae deletion strains, strain wtn01, active compounds read low 0.977 | S. cerevisiae strains, strain wild type, active compounds read low 0.983

From PubChem BioAssay AID1159580 (chemical genetic matrix, 2015)
